The list is not random: actives were taken first. Their share in the collection is about 1.1%.
HTR5A ag: HTR5A agonists in luminescence cell assay, primary screen, counter-screen for OPRM1-OPRD1 heterodimer agonist project, full-deck HTS | activation, % at 9.3 µM | 340,000 compounds, 0.61% hits | 5-hydroxytryptamine receptor 5A (Homo sapiens), P47898 | cell-based | AID 504692, 2011; in the data active means activation mostly above about 9.5%, no sharp cut-off; inactive means mostly below about 7.6%
Target sequence (P47898 whole entry, looked up): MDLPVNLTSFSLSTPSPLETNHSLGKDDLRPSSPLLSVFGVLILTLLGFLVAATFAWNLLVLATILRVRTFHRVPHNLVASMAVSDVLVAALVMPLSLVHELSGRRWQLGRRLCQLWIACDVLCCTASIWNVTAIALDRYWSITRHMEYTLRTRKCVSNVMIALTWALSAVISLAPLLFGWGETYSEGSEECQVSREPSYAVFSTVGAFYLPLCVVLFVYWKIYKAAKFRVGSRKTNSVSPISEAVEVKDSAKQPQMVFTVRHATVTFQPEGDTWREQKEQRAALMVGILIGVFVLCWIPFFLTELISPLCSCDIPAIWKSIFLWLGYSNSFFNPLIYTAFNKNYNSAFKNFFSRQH
MOR-DOR inv ag: inverse agonists of MOR-DOR heterodimerization, primary screen, cell-based, luminescence; cell-based MOR-DOR heterodimer luminescence, inverse agonism; 340,000 compounds, 0.21% hits; inhibition, % at 9.3 µM; in the data active means inhibition above about 22%, passing the limit was not always enough
HTR5A inv ctr: HTR5A inverse agonists in luminescence cell assay, primary screen, counter-screen for OPRM1-OPRD1 heterodimer inverse agonist project, full-deck HTS. 5-hydroxytryptamine receptor 5A (Homo sapiens), P47898. HTR5A cell line, inverse agonism. inhibition, % at 9.3 µM. 340,000 compounds, 0.083% hits. AID 504634, 2011; in the data active means inhibition mostly above about 23%, no sharp cut-off; inactive means mostly below about 18%
MOR-DOR ag-1: agonists of OPRM1-OPRD1 heterodimerization, primary screen, cell-based, luminescence | activation, % at 9.3 µM | Mu-type opioid receptor (Homo sapiens) + Delta-type opioid receptor (Homo sapiens), … | cells | 340,000 compounds, 0.3% hits
MOR-DOR ag-2: OPRM1-OPRD1 heterodimerization promoters, counter-screen for HTR5A agonist project, cell-based, luminescence; activation, % at 9.3 µM; shares compounds with HTR5A ag; AID 504913, 2011; U2OS counter-screen cells, complementation luminescence, 3 h; 800 compounds, 13% hits
HTR5A ag conf: HTR5A agonists, retest of hits, confirmation, cell-based, luminescence; shares compounds with HTR5A ag; HTR5A agonist cell assay; activation, % at 9.3 µM; 800 compounds, 17% hits; in the data active means activation above about 17%
Numbers stand for hits. Unless noted, no stated cut-off is given here; in the data, active means activation above about 18%; inactive means the rest.

Screening O=C1CCCc2c1oc1c2CCCC1 returned HTR5A ag inactive, MOR-DOR inv ag inactive, HTR5A inv ctr inactive and MOR-DOR ag-1 inactive.
`COc1cccc(NC(=O)c2cccc(C)c2[N+](=O)[O-])c1` gave HTR5A ag inactive, MOR-DOR inv ag inactive, HTR5A inv ctr inactive and MOR-DOR ag-1 inactive.
`CCOC(=O)CNC(=O)CSc1nc(Cc2cccs2)nc2ccccc12` gave HTR5A ag inactive, MOR-DOR inv ag inactive, HTR5A inv ctr inactive and MOR-DOR ag-1 inactive.
Screening COc1ccc(OCc2n(CC(=O)OC3CC(C)CCC3C(C)C)c3ccccc3[n+]2C)cc1 (centres undefined) returned HTR5A ag 21.4, MOR-DOR inv ag inactive, HTR5A inv ctr inactive, MOR-DOR ag-1 inactive, MOR-DOR ag-2 inactive and HTR5A ag conf inactive.
For N/C(=N\OC(=O)c1ccc2ccccc2c1)c1ccccn1 the results were HTR5A ag 16, MOR-DOR inv ag inactive, HTR5A inv ctr inactive, MOR-DOR ag-1 inactive, MOR-DOR ag-2 inactive and HTR5A ag conf inactive.
For Cc1cc(OC(=O)c2ccccc2Cl)cc(=O)n1C the results were HTR5A ag 15.7, MOR-DOR inv ag inactive, HTR5A inv ctr inactive, MOR-DOR ag-1 inactive, MOR-DOR ag-2 123.0 and HTR5A ag conf inactive.
`Cc1nn(-c2ccc(F)cc2)c2sc(C(=O)N3CCCCCC3)cc12` gave HTR5A ag inactive, MOR-DOR inv ag inactive, HTR5A inv ctr inactive and MOR-DOR ag-1 inactive.
Cc1ccc(C(=O)N/C(=C\c2cccs2)C(=O)NCCc2c[nH]c3ccccc23)cc1 was read as HTR5A ag 15.2, MOR-DOR inv ag inactive, HTR5A inv ctr inactive, MOR-DOR ag-1 inactive, MOR-DOR ag-2 19.9 and HTR5A ag conf inactive.
For Cc1cc(=O)[nH]c(N/N=C/c2c[nH]c3ccccc23)n1 the results were HTR5A ag 24, MOR-DOR inv ag inactive, HTR5A inv ctr inactive, MOR-DOR ag-1 inactive, MOR-DOR ag-2 inactive and HTR5A ag conf 46.
For CCN(C[C@H]1N[C@@](CC)(C(=O)OC)[C@H]2C(=O)N(C)C(=O)[C@@H]12)C(=O)C1CCCCC1 the results were HTR5A ag inactive, MOR-DOR inv ag inactive, HTR5A inv ctr inactive and MOR-DOR ag-1 inactive.
For O=C1C(C=NCCCN2CCCC2=O)=C(O)c2ccccc21 the results were HTR5A ag 18, MOR-DOR inv ag inactive, HTR5A inv ctr inactive, MOR-DOR ag-1 inactive, MOR-DOR ag-2 28 and HTR5A ag conf inactive.
C/C(=N\NS(=O)(=O)c1ccc(C)c([N+](=O)[O-])c1)c1cc2ccccc2o1 was read as HTR5A ag 27.1, MOR-DOR inv ag inactive, HTR5A inv ctr inactive, MOR-DOR ag-1 inactive, MOR-DOR ag-2 18.9 and HTR5A ag conf inactive.
`CCOC(=O)C1(Cc2ccccc2)CCCN(C(=O)c2cnn(CC)c2)C1` (centres undefined) gave HTR5A ag inactive, MOR-DOR inv ag inactive, HTR5A inv ctr inactive and MOR-DOR ag-1 inactive.
For O=S(=O)(N/N=C\c1ccccc1O)c1ccc(Cl)cc1 the results were HTR5A ag inactive, MOR-DOR inv ag inactive, HTR5A inv ctr inactive and MOR-DOR ag-1 inactive.
`N/C(Cc1ccc([N+](=O)[O-])cc1)=N\OC(=O)c1ccc([N+](=O)[O-])cc1` gave HTR5A ag 21, MOR-DOR inv ag inactive, HTR5A inv ctr inactive, MOR-DOR ag-1 inactive, MOR-DOR ag-2 inactive and HTR5A ag conf inactive.
Screening COc1cccc(CNC(=O)CCc2nnc3ccc(NCCCN4CCCC4=O)nn23)c1 returned HTR5A ag 17, MOR-DOR inv ag inactive, HTR5A inv ctr inactive, MOR-DOR ag-1 inactive, MOR-DOR ag-2 inactive and HTR5A ag conf inactive.
Screening CCOC(=O)C(C)N1N=C(/C=C/c2ccc(C)cc2)CCC1=O (centres undefined) returned HTR5A ag 21, MOR-DOR inv ag inactive, HTR5A inv ctr inactive, MOR-DOR ag-1 inactive, MOR-DOR ag-2 inactive and HTR5A ag conf inactive.
Cc1cc(/C=C(\C#N)C(=O)NCCc2c[nH]c3ccccc23)c(C)n1C was read as HTR5A ag 66.2, MOR-DOR inv ag inactive, HTR5A inv ctr inactive, MOR-DOR ag-1 inactive, MOR-DOR ag-2 inactive and HTR5A ag conf inactive.
Screening COc1ccccc1OCC(=O)Nc1cc2c(cc1C(=O)O)OCCCO2 returned HTR5A ag inactive, MOR-DOR inv ag inactive, HTR5A inv ctr inactive and MOR-DOR ag-1 inactive.
For N=C1S/C(=C\c2ccc(O)cc2)C(=O)N1c1ccc(F)cc1 the results were HTR5A ag 15, MOR-DOR inv ag inactive, HTR5A inv ctr inactive, MOR-DOR ag-1 inactive, MOR-DOR ag-2 inactive and HTR5A ag conf inactive.
Screening COCCn1c(Cc2ccccc2)nnc1SCC(=O)NC1CC1 returned HTR5A ag inactive, MOR-DOR inv ag inactive, HTR5A inv ctr inactive and MOR-DOR ag-1 inactive.
O=[N+]([O-])c1ccc(/C=N/N/C(=N/c2ccccn2)c2ccccn2)cc1 was read as HTR5A ag inactive, MOR-DOR inv ag inactive, HTR5A inv ctr inactive and MOR-DOR ag-1 inactive.
Screening CCCCc1cc(=O)oc2cc(OCC(=O)NC3CCN(Cc4ccccc4)CC3)ccc12 returned HTR5A ag 15, MOR-DOR inv ag inactive, HTR5A inv ctr inactive, MOR-DOR ag-1 inactive, MOR-DOR ag-2 inactive and HTR5A ag conf inactive.
Screening CCN(CC)CCCNc1ccc(-c2nnc(-c3ccc(OCC(C)C)cc3)o2)cn1 returned HTR5A ag 18.2, MOR-DOR inv ag inactive, HTR5A inv ctr inactive, MOR-DOR ag-1 inactive, MOR-DOR ag-2 inactive and HTR5A ag conf inactive.
For CC(C)=C1SC(N2CCN(c3cccc(Cl)c3)CC2)=NC1=O the results were HTR5A ag 14.3, MOR-DOR inv ag inactive, HTR5A inv ctr inactive, MOR-DOR ag-1 inactive, MOR-DOR ag-2 34.6 and HTR5A ag conf inactive.
Screening COc1ccc(/C=N/NC(=O)c2ccn[nH]2)cc1COc1ccc(Cl)cc1Cl returned HTR5A ag 25.6, MOR-DOR inv ag inactive, HTR5A inv ctr inactive, MOR-DOR ag-1 inactive, MOR-DOR ag-2 inactive and HTR5A ag conf inactive.
O=C1NCCCC1C(=O)Nc1cccc(C(F)(F)F)c1 (centres undefined) was read as HTR5A ag 22, MOR-DOR inv ag inactive, HTR5A inv ctr inactive, MOR-DOR ag-1 inactive, MOR-DOR ag-2 inactive and HTR5A ag conf inactive.
For O=C1CN(C(=O)COC(=O)CCS(=O)(=O)c2ccccc2Cl)c2ccccc2N1 the results were HTR5A ag inactive, MOR-DOR inv ag inactive, HTR5A inv ctr inactive and MOR-DOR ag-1 inactive.
COc1ccccc1NS(=O)(=O)c1cc(NC(=O)COc2ccccc2F)ccc1N1CCOCC1 was read as HTR5A ag inactive, MOR-DOR inv ag inactive, HTR5A inv ctr inactive and MOR-DOR ag-1 inactive.
`O=C(ONC1=NCCCCC1)c1c(F)cccc1F` gave HTR5A ag inactive, MOR-DOR inv ag inactive, HTR5A inv ctr inactive and MOR-DOR ag-1 inactive.
